PubChem BioAssay (NCI)
About 83,000 compounds went through this panel and 20% of them were active in at least one assay; those are over-represented in the sample as a whole.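 A percent growth of 40 corresponds to 60% growth inhibition; 0 means no net growth; -100 means all cells died. Active threshold: below 10.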 The source made the active and inactive calls.

Tests used:
Experiment in all cases: NCI-60 one-dose screen, 48 h (100 = growth as untreated, 0 = no growth, -100 = all killed)
Conditions in all cases: 10 µM
RPMI-8226 leukemia = test system: RPMI-8226 leukemia
OVCAR-8 ovarian = test system: OVCAR-8 ovarian
OVCAR-5 ovarian = test system: OVCAR-5 ovarian
OVCAR-4 ovarian = test system: OVCAR-4 ovarian
SK-OV-3 ovarian = test system: SK-OV-3 ovarian
IGROV1 ovarian = test system: IGROV1 ovarian
OVCAR-3 ovarian = test system: OVCAR-3 ovarian
HS 578T breast = test system: HS 578T breast
NCI/ADR-RES ovarian = test system: NCI/ADR-RES ovarian
T-47D breast = test system: T-47D breast
BT-549 breast = test system: BT-549 breast
MDA-MB-435 melanoma = test system: MDA-MB-435 melanoma
SW-620 colon = test system: SW-620 colon
MCF7 breast = test system: MCF7 breast
HCT-116 colon = test system: HCT-116 colon
HCC-2998 colon = test system: HCC-2998 colon
KM12 colon = test system: KM12 colon

Measured: growth

Cc1ccc(C(=O)Nc2cccc(F)c2)cc1NC(=O)C1(c2ncnc3[nH]ccc23)CC1
inactive: RPMI-8226 leukemia 83.2% | OVCAR-8 ovarian 89.7% | OVCAR-5 ovarian 83.6% | OVCAR-4 ovarian 101% | SK-OV-3 ovarian 91.1% | IGROV1 ovarian 90.3% | OVCAR-3 ovarian 103% | HS 578T breast 74% | NCI/ADR-RES ovarian 92% | T-47D breast 74.1% | BT-549 breast 93.4% | MDA-MB-435 melanoma 74% | SW-620 colon 67% | MCF7 breast 87.1% | HCT-116 colon 44.5% | HCC-2998 colon 60.5% | KM12 colon 82.7%

CCN(CC)CCC(CNc1c(C)cnc2cc(Cl)ccc12)c1ccc(Cl)c(Cl)c1 (stereo unspecified)
active: MDA-MB-435 melanoma 0.88% | HCC-2998 colon -18.2%
inactive: RPMI-8226 leukemia 24.5% | OVCAR-8 ovarian 65.7% | OVCAR-5 ovarian 58.3% | OVCAR-4 ovarian 63.6% | SK-OV-3 ovarian 84.1% | IGROV1 ovarian 33.2% | OVCAR-3 ovarian 77% | HS 578T breast 72.3% | NCI/ADR-RES ovarian 63.7% | T-47D breast 65.4% | BT-549 breast 75.1% | SW-620 colon 46.2% | MCF7 breast 27.4% | HCT-116 colon 21.7% | KM12 colon 71.3%

CC1(C)N=C(N)N=C(N)N1c1ccc(CCc2ccccc2)c(Cl)c1
inactive: RPMI-8226 leukemia 26.2% | OVCAR-8 ovarian 16.8% | OVCAR-5 ovarian 36.3% | OVCAR-4 ovarian 38% | SK-OV-3 ovarian 36.3% | IGROV1 ovarian 28.1% | OVCAR-3 ovarian 23.7% | HS 578T breast 69.3% | NCI/ADR-RES ovarian 104% | T-47D breast 30.3% | BT-549 breast 35.6% | MDA-MB-435 melanoma 16.2% | SW-620 colon 17.6% | MCF7 breast 13.4% | HCT-116 colon 10.2% | HCC-2998 colon 15.3% | KM12 colon 13.5%

CSc1nc(=O)n(Cc2ccc(F)cc2)c(=O)n1Cc1ccc(C)cc1
inactive: RPMI-8226 leukemia 99.2% | OVCAR-8 ovarian 97.6% | OVCAR-5 ovarian 102% | OVCAR-4 ovarian 98.4% | SK-OV-3 ovarian 98.7% | IGROV1 ovarian 107% | OVCAR-3 ovarian 101% | HS 578T breast 109% | NCI/ADR-RES ovarian 86.6% | T-47D breast 87% | BT-549 breast 103% | MDA-MB-435 melanoma 117% | SW-620 colon 115% | MCF7 breast 91.1% | HCT-116 colon 97.5% | HCC-2998 colon 95.5% | KM12 colon 96.4%

COc1cc2cc3c(nc2cc1OC)CCN3Cc1ccc(NC(=O)c2ccc(Cl)c(C(F)(F)F)c2)cc1
inactive: RPMI-8226 leukemia 91.2% | OVCAR-8 ovarian 88.6% | OVCAR-5 ovarian 99.5% | OVCAR-4 ovarian 80.4% | SK-OV-3 ovarian 91.7% | IGROV1 ovarian 78.5% | OVCAR-3 ovarian 94.3% | HS 578T breast 98.5% | NCI/ADR-RES ovarian 99.4% | T-47D breast 64.2% | BT-549 breast 112% | MDA-MB-435 melanoma 95.6% | SW-620 colon 114% | MCF7 breast 15% | HCT-116 colon 93.4% | HCC-2998 colon 91.2% | KM12 colon 109%

O=C(Nc1cccc(-n2cc(-c3ccncc3)c(-c3ccc(O)c(Cl)c3)n2)c1)c1ccc(Cl)c(Cl)c1
inactive: RPMI-8226 leukemia 18.1% | OVCAR-8 ovarian 35.7% | OVCAR-5 ovarian 109% | OVCAR-4 ovarian 67% | SK-OV-3 ovarian 80.9% | IGROV1 ovarian 60.7% | OVCAR-3 ovarian 81.7% | HS 578T breast 53.8% | NCI/ADR-RES ovarian 49.6% | T-47D breast 36% | BT-549 breast 68.5% | MDA-MB-435 melanoma 47.2% | SW-620 colon 28.2% | MCF7 breast 35.5% | HCT-116 colon 44.4% | HCC-2998 colon 54.3% | KM12 colon 43.9%

O=S(=O)(NCCCNc1nccc(-c2c(-c3ccc(F)cc3)nc3sccn23)n1)c1ccc2ccccc2c1
inactive: RPMI-8226 leukemia 35.9% | OVCAR-8 ovarian 29.7% | OVCAR-5 ovarian 78.7% | OVCAR-4 ovarian 56.8% | SK-OV-3 ovarian 65.2% | IGROV1 ovarian 22.8% | OVCAR-3 ovarian 75.3% | HS 578T breast 71.1% | NCI/ADR-RES ovarian 42.5% | T-47D breast 17.4% | BT-549 breast 46.1% | MDA-MB-435 melanoma 25.7% | SW-620 colon 51.9% | MCF7 breast 30.3% | HCT-116 colon 37.2% | KM12 colon 19.9%
active: HCC-2998 colon 7.22%

COc1cc2cc3c(nc2cc1OC)CCN3Cc1ccc(NC(=O)Nc2ccc(F)cc2F)cc1
inactive: RPMI-8226 leukemia 66% | OVCAR-8 ovarian 79.7% | OVCAR-5 ovarian 105% | OVCAR-4 ovarian 61.2% | SK-OV-3 ovarian 84% | IGROV1 ovarian 89.8% | OVCAR-3 ovarian 84.1% | HS 578T breast 99.7% | NCI/ADR-RES ovarian 73% | T-47D breast 52.1% | BT-549 breast 76.7% | MDA-MB-435 melanoma 89% | SW-620 colon 100% | MCF7 breast 81.3% | HCT-116 colon 81.3% | HCC-2998 colon 85.1% | KM12 colon 87.2%

N#Cc1ncc(-c2cc(F)c(F)c(F)c2)c(NC2CCCCCC2)n1
inactive: RPMI-8226 leukemia 81.1% | OVCAR-8 ovarian 96.2% | OVCAR-5 ovarian 104% | OVCAR-4 ovarian 77.8% | SK-OV-3 ovarian 88.3% | IGROV1 ovarian 93.5% | OVCAR-3 ovarian 100% | HS 578T breast 73.3% | NCI/ADR-RES ovarian 95.3% | T-47D breast 72.6% | BT-549 breast 100% | MDA-MB-435 melanoma 95.5% | SW-620 colon 92.8% | MCF7 breast 79.1% | HCT-116 colon 84.4% | HCC-2998 colon 91.9% | KM12 colon 78.7%

CCN(CC)CCOc1nc2ccc(OC)cc2c2c1-c1ccc(OC)cc1C2=O
active: RPMI-8226 leukemia -24.5% | OVCAR-8 ovarian -60.1% | OVCAR-4 ovarian -6.86% | IGROV1 ovarian -48.8% | OVCAR-3 ovarian -94.2% | NCI/ADR-RES ovarian 0.706% | MDA-MB-435 melanoma -22.7% | SW-620 colon -59.4% | MCF7 breast -58.6% | HCT-116 colon -98.3% | KM12 colon -82%
inactive: OVCAR-5 ovarian 49.3% | SK-OV-3 ovarian 30.9% | HS 578T breast 10.3% | T-47D breast 68.7% | BT-549 breast 65.1% | HCC-2998 colon 38.6%

O=c1[nH]c(-c2ccc(Cl)cc2)nc2sc3c(c12)CCCC3
inactive: RPMI-8226 leukemia 96.7% | OVCAR-8 ovarian 68% | OVCAR-5 ovarian 103% | OVCAR-4 ovarian 86.2% | SK-OV-3 ovarian 92% | IGROV1 ovarian 82.1% | OVCAR-3 ovarian 101% | HS 578T breast 104% | NCI/ADR-RES ovarian 81.8% | T-47D breast 64.4% | BT-549 breast 92.3% | MDA-MB-435 melanoma 93.2% | SW-620 colon 58.8% | MCF7 breast 36% | HCT-116 colon 60.9% | HCC-2998 colon 109% | KM12 colon 97.6%

COc1ccc(-c2nn(-c3cccc(NC(=O)c4ccc(N5CCOCC5)c(C(F)(F)F)c4)c3)cc2-c2ccncc2)cc1Cl
inactive: RPMI-8226 leukemia 14.6% | OVCAR-8 ovarian 55.3% | OVCAR-5 ovarian 73.1% | OVCAR-4 ovarian 92.3% | SK-OV-3 ovarian 83.5% | IGROV1 ovarian 94.3% | OVCAR-3 ovarian 83.3% | HS 578T breast 41.1% | NCI/ADR-RES ovarian 52.7% | T-47D breast 68.1% | BT-549 breast 67.9% | MDA-MB-435 melanoma 30% | SW-620 colon 83.3% | MCF7 breast 53% | HCT-116 colon 55.5% | HCC-2998 colon 67.6% | KM12 colon 43.7%

O=[N+]([O-])c1ccc(Oc2cc(Cl)c(Cl)cc2Cl)c(C(F)(F)F)c1
inactive: RPMI-8226 leukemia 97.3% | OVCAR-8 ovarian 97.8% | OVCAR-5 ovarian 87% | OVCAR-4 ovarian 93.8% | SK-OV-3 ovarian 103% | IGROV1 ovarian 96.5% | OVCAR-3 ovarian 105% | HS 578T breast 104% | NCI/ADR-RES ovarian 109% | T-47D breast 107% | BT-549 breast 110% | MDA-MB-435 melanoma 95.6% | SW-620 colon 106% | MCF7 breast 97.9% | HCT-116 colon 102% | HCC-2998 colon 123% | KM12 colon 101%

CCCCCC(=O)c1ccc(OCCCN2CCN(C(=O)OCC)CC2)cc1
inactive: RPMI-8226 leukemia 48.6% | OVCAR-8 ovarian 104% | OVCAR-5 ovarian 86% | OVCAR-4 ovarian 85.1% | SK-OV-3 ovarian 104% | IGROV1 ovarian 112% | OVCAR-3 ovarian 104% | HS 578T breast 102% | NCI/ADR-RES ovarian 83.3% | T-47D breast 88.1% | BT-549 breast 91.4% | MDA-MB-435 melanoma 98.8% | SW-620 colon 93.2% | MCF7 breast 93% | HCT-116 colon 75.6% | HCC-2998 colon 96.9% | KM12 colon 94.4%

FC(F)(F)c1ccc(-c2cnc(-n3cc(COCCN4CCCCC4)nn3)nc2NC2CCCCCC2)cc1
active: RPMI-8226 leukemia -29.1% | MDA-MB-435 melanoma -68.9% | SW-620 colon 4.79% | MCF7 breast -1.43% | HCC-2998 colon 6.9%
inactive: OVCAR-8 ovarian 54.7% | OVCAR-5 ovarian 67.9% | OVCAR-4 ovarian 39.9% | SK-OV-3 ovarian 56.8% | IGROV1 ovarian 36.7% | OVCAR-3 ovarian 37.1% | HS 578T breast 61.3% | NCI/ADR-RES ovarian 70.6% | T-47D breast 30.5% | BT-549 breast 68.1% | HCT-116 colon 22.3% | KM12 colon 17.6%

Cc1cccc(C)c1NC(=O)c1sc2nc3c(cc2c1N)C(=O)CCC3
inactive: RPMI-8226 leukemia 96% | OVCAR-8 ovarian 97.9% | OVCAR-5 ovarian 97.6% | OVCAR-4 ovarian 101% | SK-OV-3 ovarian 22.5% | IGROV1 ovarian 89.4% | OVCAR-3 ovarian 100% | HS 578T breast 93.2% | NCI/ADR-RES ovarian 87.6% | T-47D breast 92.8% | BT-549 breast 90.7% | MDA-MB-435 melanoma 13% | SW-620 colon 72.2% | MCF7 breast 54.6% | HCT-116 colon 90.6% | HCC-2998 colon 72.5% | KM12 colon 56.3%

CCCC#CCN(CC)CC
inactive: RPMI-8226 leukemia 105% | OVCAR-8 ovarian 100% | OVCAR-5 ovarian 112% | OVCAR-4 ovarian 104% | SK-OV-3 ovarian 107% | IGROV1 ovarian 110% | OVCAR-3 ovarian 117% | HS 578T breast 105% | NCI/ADR-RES ovarian 114% | T-47D breast 108% | BT-549 breast 120% | MDA-MB-435 melanoma 95% | SW-620 colon 107% | MCF7 breast 102% | HCT-116 colon 109% | HCC-2998 colon 120% | KM12 colon 111%

COc1cc(-c2cc(-c3cc4c([nH]c5ccccc54)c(-c4cc(OC)c(OC)c(OC)c4)n3)cc(-c3ccccc3)n2)cc(OC)c1OC
active: MDA-MB-435 melanoma -1.18%
inactive: RPMI-8226 leukemia 46% | OVCAR-8 ovarian 70.2% | OVCAR-5 ovarian 88.6% | OVCAR-4 ovarian 58.6% | SK-OV-3 ovarian 90.7% | IGROV1 ovarian 74.6% | OVCAR-3 ovarian 72.3% | HS 578T breast 52.5% | NCI/ADR-RES ovarian 42% | T-47D breast 43.3% | BT-549 breast 66.6% | SW-620 colon 41.4% | MCF7 breast 44% | HCT-116 colon 57% | HCC-2998 colon 72.8% | KM12 colon 60%
